Rows were chosen to be rich in hits. Some 8% of all compounds tested hit in one or more screens of this group.
KB-3-1 tox: kills parental KB-3-1 adenocarcinoma cells | KB-3-1 viability, CellTiter-Glo ATP luminescence, 72 h | Potency, µM (titrated, usually from 46.1 µM), hits mostly cytotoxic | 1.4% of 400,000 active | AID 1347075; further: on the % scale 0 is the no-effect control and ±100 the full control effect; nearly all actives have a fitted effect of over 60% in size
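Cells are dispensed, compounds pinned in, plates held at 37 °C for 72 h, then CellTiter-Glo is added and luminescence read after 10 minutes. Cell line: parental KB-3-1 in phenol-red-free DMEM, 10% FBS.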
SW480 rerep: DNA re-replication induction in SW480 cells; Potency, µM (top dose mostly 46.1 µM), without a hit: at the highest dose re-replication activation, actives largely listed as activators; SW480 DNA re-replication, Hoechst DNA content imaging, 48 h; 1.8% of 340,000 active; AID 624297; further: % of control where 0% means no effect; nearly all actives have a fitted effect of over 55% in size
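Compounds, transferred as 23 nL by pin tool, were incubated with cells for 48 hr; DNA content per nucleus was then quantified by Hoechst staining and fluorescence plate imaging.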
HT1080-NT tox: kills 2HG-producing HT-1080-NT fibrosarcoma cells. 1.6% of 360,000 active. HT-1080-NT fibrosarcoma viability, CellTiter-Glo ATP luminescence, 48 h. Potency, µM (series often up to 46.1 µM), inactives show at the top dose activity, negative = less viability, actives largely listed as cytotoxic;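 further: NT is the 2HG producing partner of a matched IDH1 knockdown line; 0% = DMSO-treated cells and -100% = media-only wells without cells; nearly all actives have a fitted effect of over 55% in size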
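Viability of the 2HG-overproducing fibrosarcoma line after 48 hours of compound exposure at 37 degrees C was determined by luminescence with CellTiter-Glo, and concentration-effect curves were then fitted and categorized.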
MCF10A rereplic: DNA re-replication induction in MCF 10a cells | AID 624296 | Potency, µM (titrated, usually from 46.1 µM), inactives show top-dose activity, positive = re-replication, actives largely listed as activators | 2.9% of 350,000 active | MCF 10A DNA re-replication, Hoechst nuclear intensity, 48 h; further: % of control where 0% means no effect; nearly all actives have a fitted effect of over 50% in size
HT1080 IDH1KD tx: toxicity to HT-1080 IDH1 knockdown cells (counter line); 2% of 360,000 active; HT-1080 IDH1 knockdown viability, ATP luminescence, 48 h; Potency, µM (top dose mostly 46.1 µM), inactives show top-dose activity, negative = toxicity, hits mostly cytotoxic;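 further: 0% = DMSO wells and -100% = cell-free medium wells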
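% activity derives from luminescence (CellTiter-Glo), normalised to DMSO and no-cell wells. HT-1080-IDH1KD cells, 750/well, had 48 h compound exposure at 37 °C.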
KB-V1 MDR tox: kills drug-selected multidrug resistant KB-V1 cells; AID 1347076; 3.4% of 400,000 active; KB-V1 MDR cells viability, CellTiter-Glo, 72 h; Potency, µM (series often up to 46.1 µM), most hits filed as cytotoxic; further: on the % scale 0 is the no-effect control and ±100 the full control effect; nearly all actives have a fitted effect of over 60% in size
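Cytotoxicity via CellTiter-Glo luminescence after 72 h compound exposure at 37 degrees C. Cells: drug-selected KB-V1 line, DMEM phenol-red free plus 10% FBS. Compounds tested at multiple concentrations; normalized data fitted to concentration-effect curves.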
The depositor's hits bear a star; i = inactive; ? = inconclusive; / = no result given; [ ] = another dose, or the depositor's remark. The call rests on the fitted dose curve; in most records, active means well fitted curve in the direction sought with a large enough effect; inconclusive means small, poorly fitted or top-dose-only effect, or another doubt; inactive means no such curve, though single readings can be large; an effect the other way counts as inactive or inconclusive. Potency means the concentration at half of the fitted maximal effect.

SMILES	KB-3-1 tox	SW480 rerep	HT1080-NT tox	MCF10A rereplic	HT1080 IDH1KD tx	KB-V1 MDR tox
Cc1noc(C)c1C(=O)Nc1sc2c(c1C(N)=O)CCCCC2	i	-15%	-19%	-7%	-4%	21µM*
CN(C)c1ccc(C(=O)NCc2ccc3c(c2)CCN3C(=O)c2ccccc2)cc1	i	/	/	/	/	i
CC(C)c1ccccc1NC(=O)COC(=O)c1c2c(nc3ccccc13)CCN(Cc1ccccc1)C2	?	15%	?	?	?	?
Cc1ccccc1N(CC(=O)Nc1ccccc1C(=O)NCc1ccco1)S(=O)(=O)c1ccccc1	23µM*	?	?	?	21µM*	i
Cc1cc(Cl)ccc1-c1cc2nc(NCCCN(C)C)n(C)c(=O)c2s1	i	/	18µM*	/	18µM*	i
COc1cccc(C(=O)Nc2ccc(N3CCN(C(=O)c4cccs4)CC3)cc2)c1	5.2µM*	5.8µM*	?	13µM*	2.6µM*	2.3µM*
CC1=C(C(=O)NCc2ccc(Cl)cc2)C2(CCCCCC2)OC1=O	i	/	/	/	/	i
O=C(COC(=O)c1ccc(F)c(S(=O)(=O)N2CCOCC2)c1)NCCc1ccccc1	i	13%	4%	-3%	-4%	i
CSc1cccc(NC(=S)NC(=O)CCc2ccccc2)c1	?	?	-17%	16µM*	-20%	?
COC(=O)c1cnc(Oc2ccc(NC(=O)NC(=O)c3c(F)cccc3F)cc2)cc1C(F)(F)F	i	1%	6%	6%	1%	i
CCOC(=O)c1cc(-c2ccc(C)cc2)n(CCC(=O)Nc2cc(Cl)ccc2C)c1C	i	/	/	/	/	i
CC(=O)c1c(C(C)=O)c(C)n(Cc2ccccc2)c1C	i	-7%	4%	29%	-4%	21µM*
O=C(c1cnccn1)N1CCc2c([nH]c3ccccc23)C1c1cccc(Cl)c1 (stereo not given)	?	21%	-14%	29%	-24%	23µM*
CCOc1cccc(/C=N/NC(=O)C2CCCC2)c1O	i	5.8µM*	-18%	9%	?	i
CCOc1ccc(-n2c(-c3ccccc3)c[n+]3c2CCC3)cc1	i	16%	?	3%	8.2µM*	?
CN(C)c1ccc(/C=C/c2ccc3cc(N(C)C)ccc3n2)cc1	i	/	/	/	/	?
O=c1c2ccccc2sc2c(CO)ccc(NCCN3CCCCC3)c12	?	?	-28%	25%	?	16µM*
CNc1nc(-c2ccc3c(c2)CCN3C(=O)c2cccc(F)c2)cs1	15µM*	15µM*	?	26%	?	i
COc1ccc2nc(Nc3nc(CSc4nc5ccccc5[nH]4)cc(=O)[nH]3)nc(C)c2c1	?	?	?	3.7µM*	?	?
CC(=O)c1ccc(NC(=O)c2ccc(CN3C(=O)CCn4nc(C)cc43)cc2)cc1	i	/	/	/	/	i
CC(c1ccccc1)N1CCn2c(nc3cc(NC(=O)NC4CCCCC4)ccc32)C1 (stereo not given)	?	?	16µM*	14%	?	i
CC1Cc2nc(SCC(=O)Nc3ccc(F)cc3)n(C)c(=O)c2S1 (stereo not given)	i	-2%	0%	1%	11%	4.1µM*
N#Cc1ccc(-c2ccco2)nc1SCC(=O)c1ccc(Cl)cc1	i	8%	-23%	7.9µM*	-15%	i
CCOc1cc(CNCCc2ccc(S(N)(=O)=O)cc2)ccc1OCc1ccccc1	?	?	?	21µM*	?	?
COC(=O)[C@@H]1CCCN1S(=O)(=O)Cc1ccccc1	i	/	/	/	/	i
Cc1ccc(-n2c(=O)c3c4c(sc3n(CC(=O)Nc3ccccc3C)c2=O)CCCCC4)cc1C	i	/	/	/	/	i
Cc1nn(Cc2ccccc2Cl)c2sc(C(=O)OC3CCCC3=O)cc12 (stereo not given)	i	-4%	-29%	1%	-28%	6.5µM*
CN(C)CCCN(Cc1ccccc1)C(=S)Nc1ccc(OC(F)F)cc1	i	/	-6%	7%	-1%	?

Compound activity: PubChem, National Center for Advancing Translational Sciences (NCATS)
